“And” between values parts separate entries of the source, which are not always exact repeats. Equal entries are not always repeated. Results filed as inconclusive are left out. More than one record can exist for a structure, and the calls need not agree. The source made the active and inactive calls. Unless noted, calls follow the shape of the dose curve; as a rule, active = well fitted curve in the direction sought with a large enough effect in the repeat runs; inconclusive = weak or mixed curves; inactive = no such curve, though single readings can be large; an effect the other way counts as inactive or inconclusive.
Key:
[1] = A CellTox Green Cytotoxicity Assay to monitor cytotoxicity in HepG2 cells - 0 hour (AID 1224882); also: nearly all actives have a fitted effect of over 35% in size
Method in brief: (§1)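 HepG2 cells, 600/well, preincubated 5 h with CellTox Green dye, then exposed to Tox21 compounds in DMSO at 37 C for up to 40 h. Dead-cell DNA fluorescence read at the indicated time point.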

[2] = A CellTox Green Cytotoxicity Assay to monitor cytotoxicity in HepG2 cells - 32 hour (AID 1224883); also: nearly all actives have a fitted effect of over 50% in size; also: potency is read from the fitted curve at half-maximal effect
Method in brief: as §1

[3] = A CellTox Green Cytotoxicity Assay to monitor cytotoxicity in HEK293 cells - 8 hour (AID 1224884); also: nearly all actives have a fitted effect of over 35% in size
Method in brief: (§2)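 HEK293 cells, 600/well, were preincubated 5 hours and then exposed to compounds at 37 C for up to 40 hours. A cell-impermeant cyanine dye staining dead-cell DNA was read by fluorescence at 0, 8, 16, 24, 32 and 40 h time points.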

[4] = qHTS RealTime-Glo MT Cell Viability Assay in HEK293 cells - 24 hour (AID 1224886); also: nearly all actives have a fitted effect of over 50% in size; also: potency is read from the fitted curve at half-maximal effect
Method in brief: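 Quantitative high-throughput screen of the Tox21 10K library in HEK293: cells and RealTime-Glo reagents plated together, compound added at 5 h, luminescence monitored through 40 h at 37 C.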

[5] = qHTS RealTime-Glo MT Cell Viability Assay in HEK293 cells - 8 hour (AID 1224887); also: nearly all actives have a fitted effect of over 50% in size; also: potency is read from the fitted curve at half-maximal effect
Method in brief: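 600 cells/well were plated with the nonlytic NanoLuc/prosubstrate reagent, pre-incubated 5 h, then given 23 nL of compound in DMSO. Incubation at 37 C for 40 h, with luminescence from viable-cell-reduced substrate read repeatedly from 0 h.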

[6] = A CellTox Green Cytotoxicity Assay to monitor cytotoxicity in HEK293 cells - 16 hour (AID 1224888); also: nearly all actives have a fitted effect of over 35% in size; also: potency is read from the fitted curve at half-maximal effect
Method in brief: as §2

[7] = qHTS RealTime-Glo MT Cell Viability Assay in HepG2 cells - 0 hour (AID 1224889); also: nearly all actives have a fitted effect of over 50% in size
Method in brief: (§3)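 Compound treatment began 5 h after plating HepG2 cells (600/well) with NanoLuc luciferase and prosubstrate. Plates stayed at 37 C for 40 h; luminescence was captured at six time points, 0 h through 40 h.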

[8] = A CellTox Green Cytotoxicity Assay to monitor cytotoxicity in HepG2 cells - 8 hour (AID 1224890); also: nearly all actives have a fitted effect of over 45% in size
Method in brief: as §1

[9] = qHTS assay to identify small molecule antagonists of the estrogen receptor alpha (ER-alpha) signaling pathway using the BG1 cell line in the presence of 0.1 nM 17-beta-estradiol - cell viability counter screen (AID 1259241); also: nearly all actives have a fitted effect of over 40% in size
Method in brief: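 Viability in VM7Luc4E2 cells after 22 hr compound exposure under 0.1 nM 17beta-estradiol stimulation, by CellTiter-Fluor.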

[10] = qHTS assay to identify small molecule antagonists of the androgen receptor (AR) signaling pathway using the MDA cell line in the presence of 0.5 nM R1881 - cell viability counter screen (AID 1259242); also: nearly all actives have a fitted effect of over 45% in size; also: potency is read from the fitted curve at half-maximal effect
Method in brief: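 MDA-kb2 cells (MMTV-luciferase, AR/GR responsive) were treated with compounds plus 0.5 nM R1881 (final) for 16 hr at 37C, 0% CO2. Viability was then read in the same wells as live-cell protease fluorescence (CellTiter-Fluor, 30 min).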

[11] = molecular target: Estrogen receptor (Homo sapiens) (UniProt P03372); experiment: qHTS assay to identify small molecule antagonists of the estrogen receptor alpha (ER-alpha) signaling pathway using the BG1 cell line in the presence of 0.1 nM 17-beta-estradiol (AID 1259244); also: nearly all actives have a fitted effect of over 50% in size
Chain of Estrogen receptor (Homo sapiens) (P03372 whole entry, looked up): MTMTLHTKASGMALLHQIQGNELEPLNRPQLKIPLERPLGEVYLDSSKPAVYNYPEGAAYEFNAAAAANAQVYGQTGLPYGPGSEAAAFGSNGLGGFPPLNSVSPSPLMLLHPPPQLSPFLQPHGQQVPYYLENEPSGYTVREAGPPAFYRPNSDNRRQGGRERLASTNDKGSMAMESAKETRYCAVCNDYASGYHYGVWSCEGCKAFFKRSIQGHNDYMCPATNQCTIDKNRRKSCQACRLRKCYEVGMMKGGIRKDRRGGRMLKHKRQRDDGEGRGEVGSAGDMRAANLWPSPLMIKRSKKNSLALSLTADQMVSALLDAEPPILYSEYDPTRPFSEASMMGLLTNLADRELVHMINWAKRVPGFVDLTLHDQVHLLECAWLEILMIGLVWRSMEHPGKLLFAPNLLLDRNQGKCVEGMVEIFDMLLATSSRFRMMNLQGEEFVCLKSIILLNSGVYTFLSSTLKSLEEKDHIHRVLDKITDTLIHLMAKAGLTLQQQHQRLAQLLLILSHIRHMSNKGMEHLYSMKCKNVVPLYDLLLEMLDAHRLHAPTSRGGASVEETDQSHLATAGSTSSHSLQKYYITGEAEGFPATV
Method in brief: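 VM7Luc4E2 cells (endogenous full-length ER-alpha, 4×ERE-luciferase), kept 5 days in phenol red-free, charcoal-stripped FBS medium; 4,000 cells/well. Compounds added with 0.1 nM (final) 17beta-estradiol, 22 hr at 37C; luminescence read with ONE-Glo after 30 min.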

[12] = qHTS assay to identify small molecule HDAC inhibitors (AID 1259364); also: top concentration of the series differs between compounds; nearly all actives have a fitted effect of over 45% in size
Method in brief: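 Wild-type HCT-116 cells, plated overnight at 37 C, exposed to compounds 2 hr at 37 C; luminogenic HDAC-Glo substrate then added 30 min at room temperature. Luminescence reports relative endogenous class I/II HDAC activity.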

[13] = qHTS assay to identify small molecule HDAC inhibitors - cell viability counter screen (AID 1259365)
Method in brief: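 Cytotoxicity was gauged in wild-type HCT-116 cells after a brief 2hr treatment with DMSO-dissolved compounds at 37C and 5% CO2, using CellTiter-Glo luminescence developed for 30min at room temperature.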

[14] = qHTS assay to identify small molecule agonists of the sonic hedgehog signaling (Shh) pathway - cell viability counter screen (AID 1259366); also: nearly all actives have a fitted effect of over 50% in size; also: potency is read from the fitted curve at half-maximal effect
Method in brief: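 Stable Gli1-Luc NIH/3T3 clone, 2,000 cells/well. Compound exposure 24hr at 37C. Read-out: CellTiter-Fluor fluorescence.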

[15] = qHTS assay to identify small molecule antagonists of the sonic hedgehog signaling (Shh) pathway - cell viability counter screen (AID 1259367); also: nearly all actives have a fitted effect of over 55% in size; also: potency is read from the fitted curve at half-maximal effect
Method in brief: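 NIH/3T3-derived Gli1-Luc reporter cells (2,000 per well) rested 4 hr at 37 C, then received DMSO compounds plus conditioned medium. After 23 hr of treatment, CellTiter-Fluor was added for 1 hr at 37C and fluorescence read.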

[16] = qHTS assay to identify small molecule agonists of the sonic hedgehog signaling (Shh) pathway (AID 1259368; calls by dose curve;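 also: NIH/3T3-derived 3T3Gli1-Luc cells carrying a stable Gli1-driven firefly luciferase reporter; series mostly up to about 92 µM; nearly all actives have a fitted effect of over 15% in size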)
Method in brief: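 NIH/3T3-derived 3T3Gli1-Luc cells with stably integrated Gli1-driven firefly luciferase, 2,000 cells/well, compounds added after 4 hr. Incubated 24 hr at 37C, 5% CO2; luminescence read after 30 min with luciferase reagent at room temperature.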

[17] = qHTS assay to identify small molecule phospholipidosis (PLD) inducers (AID 1259344; active = well fitted curve in the direction sought with a large enough effect; an effect the other way counts as inactive or inconclusive)
Method in brief: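 HepG2 cells on collagen I, attached 4 h at 37 C, were co-treated with compound and LipidTOX Red dye for 24 h at 37 C, then fixed with paraformaldehyde plus Hoechst 33342 and imaged by high-content microscopy for phospholipid accumulation.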

[18] = qHTS RealTime-Glo MT Cell Viability Assay in HepG2 cells - 16 hour (AID 1224885); also: nearly all actives have a fitted effect of over 50% in size; also: potency is read from the fitted curve at half-maximal effect
Method in brief: as §3

[19] = molecular target: Androgen receptor (Homo sapiens) (UniProt P10275); experiment: qHTS assay to identify small molecule antagonists of the androgen receptor (AR) signaling pathway using the MDA cell line in the presence of 0.5 nM R1881 (AID 1259243); also: nearly all actives have a fitted effect of over 50% in size
Chain of Androgen receptor (Homo sapiens) (P10275 whole entry, looked up): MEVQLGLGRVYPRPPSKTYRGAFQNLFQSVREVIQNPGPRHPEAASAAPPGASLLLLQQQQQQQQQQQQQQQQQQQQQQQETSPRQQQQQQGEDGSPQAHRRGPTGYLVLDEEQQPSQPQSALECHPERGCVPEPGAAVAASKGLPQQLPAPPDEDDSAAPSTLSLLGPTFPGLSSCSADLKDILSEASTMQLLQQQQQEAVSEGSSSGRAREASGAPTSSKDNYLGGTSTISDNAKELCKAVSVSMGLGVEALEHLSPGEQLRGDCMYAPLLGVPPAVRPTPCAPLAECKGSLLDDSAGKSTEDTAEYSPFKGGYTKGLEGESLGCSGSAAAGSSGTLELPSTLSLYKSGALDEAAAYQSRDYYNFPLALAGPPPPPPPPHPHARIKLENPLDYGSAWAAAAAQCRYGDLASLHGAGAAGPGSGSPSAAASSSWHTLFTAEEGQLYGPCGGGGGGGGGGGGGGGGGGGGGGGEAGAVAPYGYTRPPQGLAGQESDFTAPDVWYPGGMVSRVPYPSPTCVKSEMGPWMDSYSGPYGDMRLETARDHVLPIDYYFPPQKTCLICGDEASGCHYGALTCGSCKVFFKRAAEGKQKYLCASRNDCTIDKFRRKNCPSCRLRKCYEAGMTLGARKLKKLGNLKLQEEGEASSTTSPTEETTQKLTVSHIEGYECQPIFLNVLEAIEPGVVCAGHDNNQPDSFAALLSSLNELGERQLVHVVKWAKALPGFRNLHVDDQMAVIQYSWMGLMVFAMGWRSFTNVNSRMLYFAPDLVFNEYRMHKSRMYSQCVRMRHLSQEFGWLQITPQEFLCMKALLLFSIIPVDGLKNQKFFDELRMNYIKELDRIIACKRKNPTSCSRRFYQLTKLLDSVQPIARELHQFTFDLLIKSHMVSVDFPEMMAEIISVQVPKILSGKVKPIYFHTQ
Method in brief: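 MDA-kb2 cells (MMTV-luciferase, responsive to AR and GR) at 3,000/well, rested 5 h at 37C, 0% CO2, then given compounds plus 0.5 nM R1881 (final) for 16 hr. Luciferase read with ONE-Glo after 30 min at room temperature.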

Measured: Potency

Cc1sccc1Br
not listed: [14] | [15] | [16] | [17] | [18] | [19]
inactive: all other assays above

COC(=O)CC(C)=O
not listed: [1] | [11] | [12] | [17] | [18] | [19]
inactive: all other assays above

O=c1cc(CO)occ1O
not listed: [12] | [14] | [15] | [18] | [19]
inactive: all other assays above

CC(=O)CC(C)(C)C1CCCCC1
not listed: [6] | [17] | [19]
inactive: all other assays above

CN(C)CCCN1c2ccccc2CCc2ccc(Cl)cc21
active: [2] 34.7 µM and 23.9 µM | [18] 49 µM | [4] 38.9 µM and 21.3 µM | [6] 54.9 µM and 23.9 µM | [10] 48.6 µM | [14] 30.6 µM
43.6 µM (active) and inactive: [5]
inactive: [1] | [8] | [12] | [13] | [16]
48.6 µM (active) and inactive: [15]

CCS(=O)(=O)c1ccc(OC)c(C(=O)OC)c1
not listed: [6] | [15] | [16] | [17] | [19]
inactive: all other assays above

O=C(CCCN1CCN(c2ccccn2)CC1)c1ccc(F)cc1
not listed: [1] | [4] | [5] | [11] | [12] | [19]
inactive: all other assays above

COc1c(N2C[C@@H]3CCCN[C@@H]3C2)c(F)cc2c(=O)c(C(=O)O)cn(C3CC3)c12
not listed: [6] | [12] | [18] | [19]
inactive: all other assays above

CC(C)CCCC(C)N (stereo not given)
not listed: [6] | [9] | [19]
inactive: all other assays above

O=S(O)CO
not listed: [1] | [12]
inactive: all other assays above

COc1ccc2c(c1)c(CC(=O)OCC(=O)O)c(C)n2C(=O)c1ccc(Cl)cc1
not listed: [4] | [11]
inactive: all other assays above

OC1CCCCC1c1ccccc1 (stereo not given)
not listed: [1] | [17]
inactive: all other assays above

CCOC(=O)Nc1ccc(NCc2ccc(F)cc2)nc1N
not listed: [4] | [6] | [7] | [8] | [19]
inactive: all other assays above

CN1CC(=O)NC1=N
not listed: [6] | [7] | [11] | [12] | [14] | [16]
inactive: all other assays above
